The values below come from PubChem BioAssay (Tox21).

Inconclusive results are not listed. Entries that show only a call come without a potency. Active and inactive are the calls of the source. Calls follow the shape of the full dose curve.

The nature of this experiment: p53 small molecule agonists, cell-based qHTS assay with human liver microsomes (AID 1963577).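 Also: p53 response element beta-lactamase reporter cells with liver microsomes plus NADPH.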 The conditions noted are these: HCT-116 p53RE-bla with human liver microsomes, ratio, 16 h; series mostly up to 66 µM. The source says:
National Center for Advancing Translational Sciences [NCATS]
Division of Preclinical Innovation [DPI]
U.S. Environmental Protection Agency [EPA]
National Institutes of Environmental Health Sciences [NIEHS]
National Toxicology Program [NTP]
U.S. Food and Drug Administration [FDA]
p53, a tumor suppressor protein, is activated following cellular insult, including DNA damage and other cellular stresses. The activation of p53 regulates cell fate by inducing DNA repair, cell cycle arrest, apoptosis, or cellular senescence. The activation of p53, therefore, is a good indicator of DNA damage and other cellular stresses. […] The activation of the reporter gene under culture conditions can be detected by fluorescence intensity.
Tox21 Assay Protocol Summary:
The p53RE-bla cells were dispensed at 4,000cells/3ul/well in 1536-well black-clear bottom plates. After the assay plates were incubated at 37 C, 5% CO2 incubator for 5 hours, 23 nL of compounds dissolved in DMSO, positive controls or DMSO only was transferred to the assay plate. Following compound addition, 3 uL of human liver microsomes (XenoTech, Kansas City, KS) at final concentration of 0.5 mg/mL and 1uL of Beta-Nicotinamide adenine dinucleotide 2-phosphate (NADPH) at final concentration of 0.5 mg/mL were transferred to the assay plate. The plates were incubated at 37 C for 16 hours. 1 uL of LiveBLAzer detection mixture was added to each well and the plates were incubated at room temperature in the dark for 2 h.
(In general: qHTS replaces the single test concentration by a dilution series.)
As for `CC(=O)Nc1ccc(N)cc1`, the Potency entry is “inactive”.
The same measure, in the same setting: with `Cc1cccc(C)c1OCC(C)N` (stereo not given) the entry was “inactive”; with `CCC(C)CCCC(C)(C)O` (stereo not given), “inactive”.
Take `S=C(SSSSSSC(=S)N1CCCCC1)N1CCCCC1`: the activation is -17.2% [at 13.5 µM] (inactive).
For the compound `C/C=C(\C)C(=O)OCCc1ccccc1`, the Potency result was “inactive”.
Still for that read-out and setting: for `CCN(CC)CCNC(=O)c1cc(S(C)(=O)=O)ccc1OC` the value was “inactive”; for `COC(=O)/C=C\C(=O)O`, “inactive”.
For `CC(C)(C)c1nnc(NS(=O)(=O)c2ccccc2)s1`, the Potency result was “inactive”.
Regarding `O=C(O)CNCC(=O)O`, the activation was 0.261% [at 5.99 µM] (inactive).
Take `CCCCCCCCOS(=O)(=O)O`: the Potency entry was “inactive”.
On to `FC(F)(F)C(F)(F)C(F)(F)C(F)(F)C(F)(F)C(F)(F)C(F)(F)C(F)(F)C(F)(F)C(F)(F)F`, for which the activation is 0.0412% [at 5.99 µM] (inactive).
For `CN=C(NC#N)Nc1ccc(C2=NNC(=O)CC2C)cc1` (stereo not given), the Potency entry is “inactive”.
Still for that read-out and setting: for `Nc1ccn([C@@H]2O[C@H](CO)[C@@H](O)C2(F)F)c(=O)n1` the value was “inactive”.
As to `C[N+](C)(C)CCOC(=O)CCC(=O)OCC[N+](C)(C)C`, the Potency entry is “inactive”.
Same read-out and setting: with `O=C1OCc2ccccc21` the entry was “inactive”; with `CCOC(=O)c1cnc2c(cnn2CC)c1NN=C(C)C`, “inactive”; with `CSc1nc(NC2CC2)nc(NC(C)(C)C)n1`, “inactive”.
Regarding `CN=C(N)NC(=O)Nc1c(C)cccc1C`, the Potency entry was “inactive”.
Still for that read-out and setting: with `C=CCON/C(CCC)=C1\C(=O)CC(C)(C)C(C(=O)OC)=C1O` the entry was “inactive”; with `C=C1C[C@@]23CC[C@H]4[C@@](C)(CCC[C@@]4(C)C(=O)O[C@@H]4O[C@H](CO)[C@@H](O)[C@H](O)[C@H]4O)[C@@H]2CC[C@]1(O[C@@H]1O[C@H](CO)[C@@H](O)[C@H](O[C@@H]2O[C@H](CO)[C@@H](O)[C@H](O)[C@H]2O)[C@H]1O[C@@H]1O[C@H](CO)[C@@H](O)[C@H](O)[C@H]1O)C3`, “inactive”; with `CO[C@@]1(NC(=O)CSCC#N)C(=O)N2C(C(=O)O)=C(CSc3nnnn3C)CS[C@@H]21`, “inactive”.
The same measure, in the same setting: for `O=NN(CCCl)C(=O)NCCCl` the value was “inactive”.
On the same count and under the same terms, for `O=P(O)(O)OCC(O)CO` (stereo not given) the value was “inactive”; for `Fc1ccc([C@@H]2CCNC[C@H]2COc2ccc3c(c2)OCO3)cc1`, “inactive”; for `C#CC(C)(CC)OC(=O)c1ccccc1C(=O)O` (stereo not given), “inactive”.
On to `CC(C)(C)c1cccc(O)c1`, for which the Potency result was “inactive”.
The same measure, in the same setting: for `Cn1nnc2c(C(N)=O)ncn2c1=O` the value was “inactive”; for `CC(C)=CCOC(=O)c1ccccc1`, “inactive”.
Same read-out and setting: for `O=[N+]([O-])c1ccc(/C=N\O)o1` the value was “inactive”; for `CC1=CP(=O)(c2ccccc2)CC1` (stereo not given), “inactive”; for `CCn1c2ccccc2c2cc([N+](=O)[O-])ccc21`, “inactive”.
Still for that read-out and setting: with `CCCCc1ccc(N)cc1` the entry was “inactive”; with `Cc1cc(S(=O)(=O)O)ccc1N=Nc1c(O)ccc2ccccc12`, “inactive”.
In the case of `O=C(O)C1(C(=O)O)CCC1.[NH2-].[NH2-].[Pt+2]`, the Potency entry is “inactive”.
On the same count and under the same terms, for `CCCCCCC(O)CCCCCCCCCCC(=O)OC` (stereo not given) the value was “inactive”.
Consider `CO[Si](CCC1CCC2OC2C1)(OC)OC` (stereo not given), for which the Potency entry is “inactive”.
Same read-out and setting: for `O=C(O)c1ccc[n+]([O-])c1` the value was “inactive”.
`C=C[Si](C)(C)Cl`: the activation is -12.4% [at 5.99 µM] (inactive).
On to `Cc1cc(C)n(CO)n1`, for which the Potency entry was “inactive”.
As for `CC1(C)C(=O)C(C)(C)C1=O`, the Potency result is “inactive”.
